Rows were chosen to be rich in hits. Some 19% of all compounds tested hit in one or more screens of this group.
TDP1 cell noCPT – qHTS for Inhibitors of human tyrosyl-DNA phosphodiesterase 1 (TDP1): qHTS in cells in absence of CPT | DT40 Tdp1-/- hTDP1 cells, no CPT, ATP luminescence, 48 h | Potency, µM (highest dose often 46.2 µM), without a hit: top-dose activity change, negative = growth inhibition, most hits filed as inhibitors | 15% of 420,000 active | AID 686978, 2013; also: potency is read from the fitted curve at half-maximal effect; nearly all actives have a fitted effect of over 55% in size
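A cellular qHTS used chicken DT40 cells lacking endogenous Tdp1 but carrying stably transfected human TDP1. Compounds were applied without camptothecin, and cell growth kinetics were judged by ATP-dependent luminescence after ≥48 hr.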
TDP1 cell CPT – growth inhibition of DT40 Tdp1-/-;hTDP1 cells with camptothecin (screen for TDP1 inhibitors); chicken DT40 Tdp1-/-;hTDP1 cells + 20 nM CPT, ATP luminescence, 48 h; 12% of 420,000 active; Potency, µM (titrated, usually from 46.2 µM), inactives show top-dose activity change, negative = growth inhibition, actives largely listed as inhibitors; also: potency is read from the fitted curve at half-maximal effect; nearly all actives have a fitted effect of over 55% in size
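Cell growth measured by CellTiter-Glo luminescence after a minimum 48 h, 37 C compound exposure with 20 nM CPT in Tdp1-knockout DT40 cells stably expressing hTDP1, seeded 400/well; qHTS titration format.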
IL-1B inflam inh – inflammasome signaling inhibition, IL-1 beta readout; THP-1 LPS/ATP IL-1B secretion, AlphaLISA, 16 h; stronger effect = lower value; 4.7% of 360,000 active; activity change, % at 57.5 µM; in the data active = activity change below about -50%; inconclusive = mostly about -30% to -49%
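Secreted IL-1B measured by AlphaLISA bead assay after 16 h compound exposure of THP-1 cells; compounds (final up to 57.5 uM) added 1 h before LPS (250 ng/mL) and ATP (1.25 mM) stimulation; lower signal means less secretion.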
ELG1 repair inh – ELG1-dependent DNA repair inhibition; 2.3% of 330,000 active; HEK293T ELG1-luciferase reporter, luminescence, 16 h; DNA damage induced by 5-fluorouridine; Potency, µM (doses to about 46.1 µM), for inactives: at the highest dose activity change, negative = inhibition, actives largely listed as inhibitors; AID 504467; also: potency is read from the fitted curve at half-maximal effect; nearly all actives have a fitted effect of over 55% in size
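HEK293T cells expressing luciferase-tagged ELG1 (2,000/well) received 5-Fluorouridine plus compound or DMSO for 16 hr at 37 °C. Luciferase was read by ONE-Glo luminescence after 30 min at room temperature.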
HT1080NT lethal – kills 2HG-producing HT-1080-NT fibrosarcoma cells; 1.6% of 360,000 active; Potency, µM (doses to about 46.1 µM), without a hit: at the highest dose activity, negative = less viability, hits mostly cytotoxic; HT-1080-NT fibrosarcoma viability, CellTiter-Glo ATP luminescence, 48 h; AID 686970;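 also: NT is the 2HG producing partner of a matched IDH1 knockdown line; potency is read from the fitted curve at half-maximal effect; 0% = DMSO-treated cells and -100% = media-only wells without cells; nearly all actives have a fitted effect of over 55% in size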
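Compounds were tested in concentration-response format on HT-1080-NT cells for 48 hours at 37 degrees C. Cell viability came from CellTiter-Glo luminescence; curves were classified by r2, response magnitude and activity.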
HT1080 IDH1KD tx – HT-1080 IDH1 knockdown cell toxicity (counter line) | 2% of 360,000 active | Potency, µM (top dose mostly 46.1 µM), inactives show at the highest dose activity, negative = toxicity, actives largely listed as cytotoxic | HT-1080 IDH1 knockdown viability, ATP luminescence, 48 h | AID 686971;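 also: potency is read from the fitted curve at half-maximal effect; 0% = DMSO wells and -100% = cell-free medium wells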
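Knockdown cells (IDH1KD HT-1080) received compounds 2 h after plating at 750 cells/well and were kept 48 h at 37 °C in 5% FBS RPMI. A CellTiter-Glo luminescence read gave % activity for curve fitting.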
Active calls of the source: *; ? = inconclusive; · = no result given; [ ] = another dose, or the depositor's remark. Unless noted, calls follow the shape of the dose curve; as a rule, active = well fitted curve in the direction sought with a large enough effect; inconclusive = small, poorly fitted or top-dose-only effect, or another doubt; inactive = no such curve, though single readings can be large; an effect the other way counts as inactive or inconclusive. Unless noted, % is scaled to controls: 0 for no effect and ±100 for the full control effect.

SMILES	TDP1 cell noCPT	TDP1 cell CPT	IL-1B inflam inh	ELG1 repair inh	HT1080NT lethal	HT1080 IDH1KD tx
COc1ccc(/C=C2\N=C(C)OC2=O)cc1[N+](=O)[O-]	?	?	5	13%	16%	14%
Cc1ccc2cccc(OCc3cccc([N+](=O)[O-])c3)c2n1	-9%	10%	-51*	-2%	0%	0%
CCc1ccccc1N(C)C(=O)Nc1cn(CC(C)C)c(=O)c2ccccc12	23µM*	15µM*	·	·	·	·
COCC(=O)N1CCC2(CCN(Cc3nccs3)CC2)CC1	-5%	-3%	·	·	·	·
FC(F)(F)c1cccc(-c2nn[nH]n2)c1	-13%	0%	16	-10%	1%	-4%
COc1ccc(-c2noc(N3CCC(C(=O)NCCCN4CC(C)CC(C)C4)CC3)n2)cc1 (stereo unspecified)	?	3.7µM*	-13	5%	-7%	29%
COc1ccccc1N1CCN(C(=O)c2cc(=O)c3ccc(C)cc3o2)CC1	?	?	9	3%	11%	-1%
COc1ccc(CCNC(C)C(=O)Nc2ccc(S(N)(=O)=O)cc2)cc1 (stereo unspecified)	9%	-14%	-3	8%	-1%	-2%
CC(C)CC1C(=O)N(Cc2cn(CCC3OCCCO3)nn2)CCS(=O)(=O)N1Cc1ccc(-c2ccc(Cl)nc2)cc1 (stereo unspecified)	21µM*	?	58	·	-15%	-17%
Cc1cc(OC(=O)c2cc(C(F)(F)F)cc(C(F)(F)F)c2)c([N+](=O)[O-])c(=O)[nH]1	0%	-7%	25	-12%	0%	3%
COc1ccccc1N1CCN(CCCNC(=O)C2CCCN(c3ncnc4c3nc3n4CCCCC3)C2)CC1 (stereo unspecified)	?	?	-28	12µM*	-10%	1%
O=C(Nc1cccc(S(=O)(=O)N2CCOCC2)c1)c1ccc(Cl)nc1	23µM*	16µM*	26	?	-9%	0%
Cc1ccc(-n2c(SCC(=O)NCc3ccco3)nc3c(sc4ccccc43)c2=O)cc1	?	?	40	?	1%	-4%
COc1cc2c(=O)c(S(=O)(=O)c3ccccc3)cn(CC(=O)Nc3ccccc3C)c2cc1OC	0%	-5%	·	·	·	·
O=[N+]([O-])c1cccc(COc2ccccc2CN2CCCC2)c1	-24%	-22%	1	·	0%	6%
CCOc1cc(N2CCOCC2)c(OCC)cc1NC(=O)C(NC(=O)c1ccco1)C(C)C (stereo unspecified)	12µM*	-27%	-8	?	3%	8%
COc1ccc(CCNC(=O)Cn2cc(C(=O)c3ccc(F)cc3)c(=O)c3ccc(C)nc32)cc1OC	?	-24%	·	·	·	·
Cc1ccc2ncnc(NCc3ccco3)c2c1	4.5µM*	7.1µM*	·	·	·	·
COC(=O)c1cc2nc(-c3ccc(C)cc3)cc(C(F)(F)F)n2n1	-1%	-1%	13	-10%	3%	17%
Cc1c(C(=O)N2CCCC2)c(S(=O)(=O)Nc2cccc(Br)c2)c(C)n1C	0%	-28%	?	?	-1%	-1%
COC(=O)[C@@]1(Cc2ccccc2)[C@H]2C(=O)N(Cc3ccccc3)C(=O)[C@H]2[C@H]2CN=C(SCC(=O)c3ccccc3)N21	18µM*	?	-14	-6%	8%	5%
COC(=O)[C@]12CCCCC=C1N(Cc1ccc3c(c1)OCO3)C(=O)[C@H](CC(=O)NCc1ccc(C)o1)C2	?	?	-14	·	-4%	1%
COc1ccc(C2C(=O)N(C3CCCCCC3)CC(=O)N2Cc2ccc(C)cc2)cc1OC (stereo unspecified)	23µM*	23µM*	·	·	·	·
CC1(C(=O)NCc2ccc(F)c(F)c2)Cc2c(-c3cccc(C(N)=O)c3)ccnc2O1 (stereo unspecified)	?	?	25	·	26µM*	10µM*
CCC(CC)CN1CCC(CN2C(=S)NC[C@@H]2CC(C)C)CC1	-19%	?	0	·	-1%	0%
SMILES	TDP1 cell noCPT	TDP1 cell CPT	IL-1B inflam inh	ELG1 repair inh	HT1080NT lethal	HT1080 IDH1KD tx
CCc1nc2ccccc2c(C(=O)OCC(=O)Nc2cccc(S(=O)(=O)NC3=NCCCCC3)c2)c1C	4.6µM*	16µM*	-84*	13µM*	?	?
O=C(NCCNC(=O)Oc1cccc2ccccc12)Oc1cccc2ccccc12	?	?	30	·	0%	-1%
Cc1ccc(Cl)cc1NC(=O)CSCc1cnn(-c2ccccc2)c1-n1cccc1	16µM*	16µM*	·	·	·	·
CCOC(=O)c1c(C)nc(C)c(C(=O)OCC)c1-c1cccnc1	?	-2%	33	-4%	1%	8%
CCOc1ncccc1C(=O)N(CC)CC(=O)NCc1ccc(Cl)cc1	-4%	2%	16	-1%	13%	-1%
CN(Cc1ccccc1)C(=O)c1cc(-c2cccc(Cl)c2)on1	?	23µM*	·	·	·	·
Cn1c(-c2c(N)n(CCc3ccccc3)c3nc4ccccc4nc23)nc2ccccc21	21µM*	26µM*	-8	9.2µM*	-1%[9.24 µM]	?
COc1ccc(-c2nc(CN3CCCCC3c3nccn3C)c(C)o2)c(C)c1C (stereo unspecified)	?	-7%	-16	?	?	?
COc1ccc(-c2ccc(CN3C(CC(C)C)C(=O)N(Cc4cn(Cc5ccco5)nn4)CCS3(=O)=O)cc2)cc1 (stereo unspecified)	7.3µM*	7.3µM*	-15	·	?	?
CCN1C(=O)[C@H]2[C@@H](c3ccc(-c4ccc(C(C)=O)cc4)c(OC)c3)N[C@@](Cc3ccccc3)(C(=O)OC)[C@H]2C1=O	?	?	?	13%	-12%	-2%
COc1ccc(C(=O)N2CCC(c3ccccc3)CC2)c(OC)c1OC	-21%	5%	0	-12%	9%	-1%
Cc1cc(C)nc(NC(=NCCc2c[nH]c3ccccc23)NC(=O)Nc2ccc(Cl)c(Cl)c2)n1	13µM*	15µM*	2	?	-4%	-22%
O=[N+]([O-])c1ccc(COc2ccc(-c3[nH]ncc3-c3ccccc3)c(O)c2)cc1	?	?	-15	-1%	?	?
Cc1ccc(/C=N/NC(=O)c2cc(C)oc2C)cc1	16µM*	23µM*	-7	?	?	21µM*
Cc1ccc(CCNC(=O)CCn2nc(-c3ccc(C)cc3)ccc2=O)cc1	?	23µM*	·	·	·	·
Cc1cc(NC(=O)c2cc3n(n2)C(C(F)(F)F)CC(c2ccco2)N3)n(-c2ccccc2)n1 (stereo unspecified)	15µM*	?	-13	?	-22%	-27%
COc1cccc(OC)c1OCCOc1ccc(C(=O)c2ccccc2)cc1	?	?	?	?	-12%	-13%
O=C(Nc1cccc(Cl)c1)c1ccc(NCCCN2CCOCC2)c([N+](=O)[O-])c1	29µM*	?	-51*	3%	?	?
CCOc1cc(N2CCOCC2)c(OCC)cc1NC(=O)c1ccc(OC)c(S(=O)(=O)N2CCOCC2)c1	?	-24%	20	?	-9%	0%
